Test results published in the supplement of paper PMC11732987, “Enantioselective OTUD7B fragment discovery through chemoproteomics screening and high-throughput optimisation” (Communications Chemistry, 2025).

How the values were obtained:
Test in all cases: log2 ratio of Biotin-Ahx-Ub-VS probe labelling (fragment/DMSO); higher = less target engagement (more negative = stronger competition), active = hit call of the paper (q ≤ 0.05, log2 ratio ≤ -1)
Conditions in all cases: compound concentration: 200 uM; treatment time: 3 h
USP34 = USP34 (UniProt Q70CQ2)
Procedure, shortened: (§1)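 The table lists average log2 ratios of fragment over vehicle, from an unpaired t-test on global-median-normalised Spectronaut label-free quantities. Proteins with ≥2 unique peptides were used. Samples were HEK293T lysate (495 µg) treated in triplicate with fragment at 200 µM or vehicle for 3 h, then with Biotin-Ahx-Ub-VS (0.5 µM final) for 1 h, with labelled DUBs NeutrAvidin-enriched and run by diaPASEF LC-MS/MS.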

USP36 = target: T1, USP36 (UniProt Q9P275)
T1 sequence (whole entry): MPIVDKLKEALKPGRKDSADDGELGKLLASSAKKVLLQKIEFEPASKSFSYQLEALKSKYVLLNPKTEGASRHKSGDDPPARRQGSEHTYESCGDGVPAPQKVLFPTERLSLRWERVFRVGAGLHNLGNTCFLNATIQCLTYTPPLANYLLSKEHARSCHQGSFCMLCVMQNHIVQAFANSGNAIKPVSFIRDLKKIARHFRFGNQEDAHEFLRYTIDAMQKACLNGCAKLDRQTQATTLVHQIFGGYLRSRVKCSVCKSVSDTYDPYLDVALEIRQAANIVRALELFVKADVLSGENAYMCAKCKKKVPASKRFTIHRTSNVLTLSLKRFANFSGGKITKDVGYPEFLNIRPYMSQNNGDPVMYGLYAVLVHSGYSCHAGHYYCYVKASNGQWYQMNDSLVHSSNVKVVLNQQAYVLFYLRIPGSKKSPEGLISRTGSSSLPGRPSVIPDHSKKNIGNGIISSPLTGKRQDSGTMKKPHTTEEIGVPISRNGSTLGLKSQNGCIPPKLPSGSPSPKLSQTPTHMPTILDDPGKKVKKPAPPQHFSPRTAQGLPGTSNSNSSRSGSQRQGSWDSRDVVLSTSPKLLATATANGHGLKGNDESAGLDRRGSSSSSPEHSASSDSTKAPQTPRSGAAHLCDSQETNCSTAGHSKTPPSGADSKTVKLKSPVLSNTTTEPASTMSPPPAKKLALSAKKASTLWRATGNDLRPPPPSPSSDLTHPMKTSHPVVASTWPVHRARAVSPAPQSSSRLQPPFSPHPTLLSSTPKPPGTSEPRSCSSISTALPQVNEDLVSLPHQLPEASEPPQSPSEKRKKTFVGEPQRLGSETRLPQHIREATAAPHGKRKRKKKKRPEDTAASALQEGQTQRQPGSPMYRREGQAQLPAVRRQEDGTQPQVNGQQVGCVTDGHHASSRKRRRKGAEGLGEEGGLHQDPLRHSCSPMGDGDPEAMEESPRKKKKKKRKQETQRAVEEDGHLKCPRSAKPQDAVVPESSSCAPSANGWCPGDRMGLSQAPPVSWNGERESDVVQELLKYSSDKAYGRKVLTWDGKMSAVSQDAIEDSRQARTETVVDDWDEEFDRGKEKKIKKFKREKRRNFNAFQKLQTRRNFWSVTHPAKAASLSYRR
Procedure, shortened: as §1

USP38 = target: T2, USP38 (UniProt Q8NB14)
T2 sequence (whole entry): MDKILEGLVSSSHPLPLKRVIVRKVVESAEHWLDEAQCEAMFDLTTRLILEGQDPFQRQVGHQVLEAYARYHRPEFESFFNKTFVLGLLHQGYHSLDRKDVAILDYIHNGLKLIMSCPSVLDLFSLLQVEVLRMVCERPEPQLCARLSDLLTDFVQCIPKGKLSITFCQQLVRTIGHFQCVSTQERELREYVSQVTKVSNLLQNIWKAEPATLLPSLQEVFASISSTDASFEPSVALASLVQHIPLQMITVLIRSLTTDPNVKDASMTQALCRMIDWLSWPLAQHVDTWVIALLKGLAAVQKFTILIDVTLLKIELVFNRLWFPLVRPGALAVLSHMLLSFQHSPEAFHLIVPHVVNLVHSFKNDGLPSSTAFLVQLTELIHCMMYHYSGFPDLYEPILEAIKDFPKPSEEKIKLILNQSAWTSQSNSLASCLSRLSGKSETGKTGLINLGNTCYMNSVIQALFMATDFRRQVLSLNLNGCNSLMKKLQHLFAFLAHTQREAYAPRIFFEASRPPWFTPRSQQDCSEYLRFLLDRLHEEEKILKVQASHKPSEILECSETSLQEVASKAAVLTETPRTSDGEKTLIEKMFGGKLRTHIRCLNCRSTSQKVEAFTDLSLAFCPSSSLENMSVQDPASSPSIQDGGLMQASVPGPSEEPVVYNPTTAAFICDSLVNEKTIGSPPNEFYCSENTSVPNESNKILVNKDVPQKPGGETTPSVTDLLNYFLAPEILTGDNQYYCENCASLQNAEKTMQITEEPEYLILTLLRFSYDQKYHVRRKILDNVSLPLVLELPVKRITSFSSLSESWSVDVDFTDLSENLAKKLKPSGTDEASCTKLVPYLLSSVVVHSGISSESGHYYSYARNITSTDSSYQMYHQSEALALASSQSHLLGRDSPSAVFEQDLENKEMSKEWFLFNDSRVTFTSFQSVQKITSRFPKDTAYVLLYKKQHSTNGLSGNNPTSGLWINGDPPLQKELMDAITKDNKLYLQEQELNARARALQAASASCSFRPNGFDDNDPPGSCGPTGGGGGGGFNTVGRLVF
Procedure, shortened: as §1

USP39 = target: T3, USP39 (UniProt Q53GS9)
T3 sequence (whole entry): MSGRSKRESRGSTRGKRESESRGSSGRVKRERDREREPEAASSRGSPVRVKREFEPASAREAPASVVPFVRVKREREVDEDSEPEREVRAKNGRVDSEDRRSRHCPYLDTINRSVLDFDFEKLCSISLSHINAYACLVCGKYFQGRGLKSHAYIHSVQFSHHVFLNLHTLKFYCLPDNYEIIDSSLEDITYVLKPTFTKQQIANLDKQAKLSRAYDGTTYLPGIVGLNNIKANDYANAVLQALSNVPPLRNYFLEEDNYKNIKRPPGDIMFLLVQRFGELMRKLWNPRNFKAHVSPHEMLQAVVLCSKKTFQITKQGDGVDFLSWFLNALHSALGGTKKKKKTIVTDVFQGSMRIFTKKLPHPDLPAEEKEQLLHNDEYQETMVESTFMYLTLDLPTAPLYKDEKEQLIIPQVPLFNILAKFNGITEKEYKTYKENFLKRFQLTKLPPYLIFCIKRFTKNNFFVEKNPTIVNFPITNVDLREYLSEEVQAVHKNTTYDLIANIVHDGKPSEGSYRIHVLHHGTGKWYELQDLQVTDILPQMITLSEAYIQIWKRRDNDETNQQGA
Procedure, shortened: as §1

USP4 = target: T4, USP4 (UniProt Q13107)
T4 sequence (whole entry): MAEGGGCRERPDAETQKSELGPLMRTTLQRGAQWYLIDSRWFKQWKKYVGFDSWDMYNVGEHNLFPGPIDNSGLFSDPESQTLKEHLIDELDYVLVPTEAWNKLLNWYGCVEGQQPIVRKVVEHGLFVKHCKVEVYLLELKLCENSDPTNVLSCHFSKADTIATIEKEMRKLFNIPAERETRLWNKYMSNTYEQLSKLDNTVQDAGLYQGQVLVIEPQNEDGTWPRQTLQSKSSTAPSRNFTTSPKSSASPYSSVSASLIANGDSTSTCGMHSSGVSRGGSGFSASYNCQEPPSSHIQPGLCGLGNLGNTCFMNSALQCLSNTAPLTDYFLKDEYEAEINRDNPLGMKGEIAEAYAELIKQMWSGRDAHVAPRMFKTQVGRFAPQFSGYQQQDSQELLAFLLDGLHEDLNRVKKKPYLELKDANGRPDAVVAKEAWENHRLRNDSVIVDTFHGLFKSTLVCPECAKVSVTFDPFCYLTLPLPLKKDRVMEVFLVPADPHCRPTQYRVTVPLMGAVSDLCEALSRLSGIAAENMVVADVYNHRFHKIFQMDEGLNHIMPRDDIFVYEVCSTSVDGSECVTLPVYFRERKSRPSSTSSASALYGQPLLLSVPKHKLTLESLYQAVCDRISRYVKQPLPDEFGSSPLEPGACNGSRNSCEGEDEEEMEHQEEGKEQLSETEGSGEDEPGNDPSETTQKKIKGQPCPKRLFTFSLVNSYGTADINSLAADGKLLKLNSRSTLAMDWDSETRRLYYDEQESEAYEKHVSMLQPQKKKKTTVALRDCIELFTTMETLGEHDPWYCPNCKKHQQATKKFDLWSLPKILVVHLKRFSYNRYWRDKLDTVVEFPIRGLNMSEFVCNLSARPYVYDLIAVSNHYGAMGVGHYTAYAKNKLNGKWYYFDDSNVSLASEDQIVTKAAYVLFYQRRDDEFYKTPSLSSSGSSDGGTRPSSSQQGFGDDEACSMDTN
Procedure, shortened: as §1

Measured: log2 ratio of Biotin-Ahx-Ub-VS probe labelling

USP34, sequence (Q70CQ2 whole entry, the tested form may be a part): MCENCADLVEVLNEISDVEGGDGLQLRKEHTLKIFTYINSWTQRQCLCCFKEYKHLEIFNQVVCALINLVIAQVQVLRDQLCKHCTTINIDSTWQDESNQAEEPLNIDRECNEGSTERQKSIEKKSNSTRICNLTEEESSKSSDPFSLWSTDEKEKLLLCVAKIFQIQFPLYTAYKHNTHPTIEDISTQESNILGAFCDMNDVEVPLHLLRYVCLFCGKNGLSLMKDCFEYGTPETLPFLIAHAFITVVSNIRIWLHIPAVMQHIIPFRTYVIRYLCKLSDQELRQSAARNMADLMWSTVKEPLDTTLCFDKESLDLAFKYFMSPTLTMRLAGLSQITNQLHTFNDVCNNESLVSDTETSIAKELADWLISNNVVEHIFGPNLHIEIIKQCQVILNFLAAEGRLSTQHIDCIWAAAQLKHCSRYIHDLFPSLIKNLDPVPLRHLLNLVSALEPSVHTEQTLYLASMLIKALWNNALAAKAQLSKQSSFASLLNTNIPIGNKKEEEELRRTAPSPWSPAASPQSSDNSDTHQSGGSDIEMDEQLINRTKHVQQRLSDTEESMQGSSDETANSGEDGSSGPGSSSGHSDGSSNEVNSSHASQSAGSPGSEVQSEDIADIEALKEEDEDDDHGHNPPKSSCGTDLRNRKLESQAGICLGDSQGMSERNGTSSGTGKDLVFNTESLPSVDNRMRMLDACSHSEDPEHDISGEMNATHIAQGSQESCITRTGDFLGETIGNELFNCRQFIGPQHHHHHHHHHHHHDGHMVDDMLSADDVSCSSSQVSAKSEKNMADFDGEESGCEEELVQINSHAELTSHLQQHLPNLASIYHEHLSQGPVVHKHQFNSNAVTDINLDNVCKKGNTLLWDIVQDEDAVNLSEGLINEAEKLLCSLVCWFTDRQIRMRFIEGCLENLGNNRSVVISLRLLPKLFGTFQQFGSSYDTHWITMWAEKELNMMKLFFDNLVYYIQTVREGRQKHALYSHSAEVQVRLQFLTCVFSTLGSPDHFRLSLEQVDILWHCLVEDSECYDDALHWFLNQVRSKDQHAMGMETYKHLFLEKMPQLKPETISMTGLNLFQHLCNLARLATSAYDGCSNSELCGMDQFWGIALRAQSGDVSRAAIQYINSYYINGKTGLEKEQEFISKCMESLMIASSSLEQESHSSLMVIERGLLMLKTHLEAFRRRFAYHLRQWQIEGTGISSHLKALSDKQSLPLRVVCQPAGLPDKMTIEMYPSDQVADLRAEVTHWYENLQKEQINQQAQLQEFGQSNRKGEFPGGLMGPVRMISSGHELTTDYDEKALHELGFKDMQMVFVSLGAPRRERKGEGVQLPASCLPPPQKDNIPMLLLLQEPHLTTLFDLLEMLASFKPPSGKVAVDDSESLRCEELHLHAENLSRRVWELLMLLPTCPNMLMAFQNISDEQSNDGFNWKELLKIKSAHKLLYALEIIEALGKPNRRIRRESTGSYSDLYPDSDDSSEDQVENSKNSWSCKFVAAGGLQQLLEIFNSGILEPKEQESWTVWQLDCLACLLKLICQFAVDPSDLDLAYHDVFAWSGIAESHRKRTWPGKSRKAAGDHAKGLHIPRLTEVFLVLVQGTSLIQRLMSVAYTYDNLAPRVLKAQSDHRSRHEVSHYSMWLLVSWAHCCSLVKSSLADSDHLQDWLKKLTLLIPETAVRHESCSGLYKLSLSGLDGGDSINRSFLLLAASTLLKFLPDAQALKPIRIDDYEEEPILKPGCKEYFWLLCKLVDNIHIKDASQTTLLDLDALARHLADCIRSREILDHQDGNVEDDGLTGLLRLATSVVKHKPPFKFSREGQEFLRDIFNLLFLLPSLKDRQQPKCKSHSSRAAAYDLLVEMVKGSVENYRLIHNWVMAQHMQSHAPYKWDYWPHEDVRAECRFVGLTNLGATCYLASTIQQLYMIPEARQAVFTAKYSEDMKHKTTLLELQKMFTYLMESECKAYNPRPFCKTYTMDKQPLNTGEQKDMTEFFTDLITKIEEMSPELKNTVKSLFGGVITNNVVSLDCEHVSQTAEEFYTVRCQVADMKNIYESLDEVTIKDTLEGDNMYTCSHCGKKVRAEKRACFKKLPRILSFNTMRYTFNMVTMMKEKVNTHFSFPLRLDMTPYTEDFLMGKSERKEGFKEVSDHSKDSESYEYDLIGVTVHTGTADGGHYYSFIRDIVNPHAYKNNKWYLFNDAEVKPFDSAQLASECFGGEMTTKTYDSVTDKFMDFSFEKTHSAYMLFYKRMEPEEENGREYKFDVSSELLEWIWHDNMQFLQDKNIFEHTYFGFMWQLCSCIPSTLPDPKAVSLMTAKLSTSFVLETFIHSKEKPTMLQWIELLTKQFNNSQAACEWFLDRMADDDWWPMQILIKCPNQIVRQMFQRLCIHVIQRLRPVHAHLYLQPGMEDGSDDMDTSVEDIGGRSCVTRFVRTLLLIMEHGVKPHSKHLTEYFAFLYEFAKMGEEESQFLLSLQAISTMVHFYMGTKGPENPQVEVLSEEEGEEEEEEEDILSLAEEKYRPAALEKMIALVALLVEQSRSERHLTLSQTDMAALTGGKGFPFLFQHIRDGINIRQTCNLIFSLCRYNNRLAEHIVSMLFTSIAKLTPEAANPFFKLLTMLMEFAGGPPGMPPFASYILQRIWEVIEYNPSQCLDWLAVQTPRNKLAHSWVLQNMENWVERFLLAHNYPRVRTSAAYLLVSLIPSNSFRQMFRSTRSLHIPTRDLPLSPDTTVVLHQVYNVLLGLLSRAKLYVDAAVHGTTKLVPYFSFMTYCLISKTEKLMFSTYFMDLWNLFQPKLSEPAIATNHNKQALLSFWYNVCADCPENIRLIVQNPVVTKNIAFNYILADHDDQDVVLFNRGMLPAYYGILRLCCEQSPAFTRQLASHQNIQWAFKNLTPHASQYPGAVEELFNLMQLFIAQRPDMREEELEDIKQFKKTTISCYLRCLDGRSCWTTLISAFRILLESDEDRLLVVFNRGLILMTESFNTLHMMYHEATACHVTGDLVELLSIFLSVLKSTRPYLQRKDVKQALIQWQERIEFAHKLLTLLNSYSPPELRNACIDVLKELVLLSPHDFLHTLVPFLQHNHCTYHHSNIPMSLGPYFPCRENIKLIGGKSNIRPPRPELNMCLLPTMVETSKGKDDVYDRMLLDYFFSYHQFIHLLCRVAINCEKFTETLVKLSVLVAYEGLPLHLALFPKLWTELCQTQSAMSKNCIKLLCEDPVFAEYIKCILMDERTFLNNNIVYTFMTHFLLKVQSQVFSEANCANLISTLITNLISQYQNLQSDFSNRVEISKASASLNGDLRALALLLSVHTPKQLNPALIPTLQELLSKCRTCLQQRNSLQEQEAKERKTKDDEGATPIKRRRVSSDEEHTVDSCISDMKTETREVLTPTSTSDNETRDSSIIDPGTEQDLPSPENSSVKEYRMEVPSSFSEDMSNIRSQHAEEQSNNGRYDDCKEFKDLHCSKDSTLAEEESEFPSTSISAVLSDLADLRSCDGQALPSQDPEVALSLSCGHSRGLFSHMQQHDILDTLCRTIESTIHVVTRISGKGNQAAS

O=C(CCl)N[C@H]1CCS(=O)(=O)c2ccccc21
inactive: USP34 -0.277 | USP36 -0.115 | USP38 -0.13 | USP39 -0.176 | USP4 -0.212
